Results reported in PubChem BioAssay (NCATS).
Several values for one entry are separate records, joined by “and”; a condition that tells them apart may be missing. Identical values can stand only once. Records with an inconclusive call do not appear. A call without a number means that no potency is given here. Activity calls are given as the source filed them. Unless noted, the call rests on the fitted dose curve; in most records, active means well fitted curve in the direction sought with a large enough effect; inconclusive means small, poorly fitted or top-dose-only effect, or another doubt; inactive means no such curve, though single readings can be large; an effect the other way counts as inactive or inconclusive. Residues, ends and D or L forms follow the SMILES beside them.

Key:
[1] = AP1 Signaling Pathway (AID 357; active means well fitted curve in either direction with a large enough effect, not every such curve was filed as active;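 further: ME-180 reporter cells stimulated with EGF at its EC50 level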); conditions: ME-180 AP-1-bla reporter, EGF-induced, beta-lactamase ratio, 5 h
Method in brief: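 Modulation of EGF-driven AP-1 transcription was assessed with a beta-lactamase reporter in ME-180 cells. Compound and EC50 EGF were co-incubated 5 hours at 37 °C before 2.5-hour CCF4 loading at room temperature and dual-emission reading.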

[2] = biological target: Cytochrome P450 1A2 (Homo sapiens) (UniProt P05177); assay: p450-cyp1a2 (AID 410; calls by dose curve; further: potency means the concentration at half of the fitted maximal effect); conditions: recombinant CYP1A2, luciferin-ME demethylation, luminescence; series mostly up to 57 µM
Sequence of Cytochrome P450 1A2 (Homo sapiens) (P05177 whole entry, looked up): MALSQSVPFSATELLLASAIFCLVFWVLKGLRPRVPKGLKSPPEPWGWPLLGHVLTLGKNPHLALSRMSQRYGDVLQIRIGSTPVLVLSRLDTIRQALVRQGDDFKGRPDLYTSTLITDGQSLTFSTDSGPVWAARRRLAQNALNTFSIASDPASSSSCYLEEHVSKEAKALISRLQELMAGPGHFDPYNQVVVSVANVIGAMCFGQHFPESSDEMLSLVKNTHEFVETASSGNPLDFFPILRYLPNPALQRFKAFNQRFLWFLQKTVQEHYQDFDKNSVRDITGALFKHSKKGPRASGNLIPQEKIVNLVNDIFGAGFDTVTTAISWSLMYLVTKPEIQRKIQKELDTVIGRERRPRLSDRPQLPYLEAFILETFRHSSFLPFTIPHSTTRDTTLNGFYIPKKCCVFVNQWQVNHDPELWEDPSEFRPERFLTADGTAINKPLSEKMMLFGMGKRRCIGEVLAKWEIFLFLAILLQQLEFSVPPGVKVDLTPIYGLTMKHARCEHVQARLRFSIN
Method in brief: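 Luminescent readout of luciferin formed from Luciferin-ME by human CYP1A2; data normalized against complete inhibition by 57 uM furafylline. Enzyme 20nM, substrate 100uM at Km, 100mM KPO4 buffer, 60 min reaction at room temperature.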

[3] = NFAT Signaling Pathway (AID 444; active means well fitted curve in either direction with a large enough effect, not every such curve was filed as active;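 further: carbachol stimulus at about its EC50 of 1 µM final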); conditions: Jurkat NFAT-bla M1, carbachol, beta-lactamase ratio, 5 h
Method in brief: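 Jurkat cells carrying an NFAT-driven β-lactamase reporter and co-transfected muscarinic M1 receptor were treated with compound plus carbachol (1 uM final, an EC50 level) for 5 h at 37 °C. CCF4 loading followed for 1 h at RT; 460/530 nm ratio gave %activity.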

[4] = Stat Signaling Pathway (AID 446; active means well fitted curve in either direction with a large enough effect, not every such curve was filed as active;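 further: ME-180 cervical cancer cells given 40 pM IL-6 alongside compound; SIE-controlled beta-lactamase reporter measured as 460/530 nm FRET emission ratio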); conditions: ME-180 SIE beta-lactamase reporter, IL-6 stimulated, 5 h
Method in brief: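 ME-180 SIE-bla cells; overnight plating; cpd + IL-6 40 pM, 5 h, 37 C; LiveBLAzer 2.5 h RT; 460/530 nm emission ratio. Normalized to 300 pM IL-6 and 125 nM JAK inhibitor controls.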

[5] = biological target: 3',5'-cyclic-AMP phosphodiesterase 4B (Homo sapiens) (UniProt Q07343); assay: qHTS Assay for Inhibitors of PDE-IV (AID 607; active means well fitted activation curve with a large enough effect in the main read-out, with a control signal flat, not every such curve was filed as active); conditions: HEK293 ACTOne CNG channel cells, membrane potential fluorescence; series mostly up to 22.9 µM
Sequence of 3',5'-cyclic-AMP phosphodiesterase 4B (Homo sapiens) (Q07343 whole entry, looked up): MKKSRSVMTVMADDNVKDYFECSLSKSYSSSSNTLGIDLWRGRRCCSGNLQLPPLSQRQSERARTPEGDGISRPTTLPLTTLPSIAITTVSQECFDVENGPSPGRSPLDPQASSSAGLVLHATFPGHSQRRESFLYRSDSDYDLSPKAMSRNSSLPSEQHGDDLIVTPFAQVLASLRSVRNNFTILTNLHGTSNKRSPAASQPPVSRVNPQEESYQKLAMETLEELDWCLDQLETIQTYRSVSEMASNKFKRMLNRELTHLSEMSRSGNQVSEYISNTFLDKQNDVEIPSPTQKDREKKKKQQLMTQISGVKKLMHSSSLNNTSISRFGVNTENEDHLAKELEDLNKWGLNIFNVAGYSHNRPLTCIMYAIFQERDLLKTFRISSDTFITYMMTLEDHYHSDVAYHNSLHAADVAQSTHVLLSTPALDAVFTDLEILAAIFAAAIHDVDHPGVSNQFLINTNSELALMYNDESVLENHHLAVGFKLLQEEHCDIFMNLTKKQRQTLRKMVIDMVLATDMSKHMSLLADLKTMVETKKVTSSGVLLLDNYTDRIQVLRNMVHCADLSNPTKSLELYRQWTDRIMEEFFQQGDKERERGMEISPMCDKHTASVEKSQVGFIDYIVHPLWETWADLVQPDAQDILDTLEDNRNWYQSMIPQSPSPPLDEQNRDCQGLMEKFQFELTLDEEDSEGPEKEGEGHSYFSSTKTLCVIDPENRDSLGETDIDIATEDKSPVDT
Method in brief: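 ACTOne HEK293 cells carry a modified cAMP-gated CNG channel and express endogenous PDE4; plated 1000 cells/well, compounds up to 22.9 uM final. Membrane-potential dye fluorescence (ex 535/em 590) was read; parental cells received 10 uM forskolin + 100 uM RO 20-1724.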

[6] = biological target: Guanine nucleotide-binding protein G(i) subunit alpha-1 (Homo sapiens) (UniProt P63096); assay: qHTS Assay for Inhibitors of RGS12 GoLoco Motif Activity (Green Fluorophore) (AID 879); conditions: Galphai1/FITC-RGS12 GoLoco peptide, fluorescence polarization; series mostly up to 57.1 µM;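 further: negative values mean loss of peptide binding seen as reduced polarization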
Sequence of Guanine nucleotide-binding protein G(i) subunit alpha-1 (Homo sapiens) (P63096 whole entry, looked up): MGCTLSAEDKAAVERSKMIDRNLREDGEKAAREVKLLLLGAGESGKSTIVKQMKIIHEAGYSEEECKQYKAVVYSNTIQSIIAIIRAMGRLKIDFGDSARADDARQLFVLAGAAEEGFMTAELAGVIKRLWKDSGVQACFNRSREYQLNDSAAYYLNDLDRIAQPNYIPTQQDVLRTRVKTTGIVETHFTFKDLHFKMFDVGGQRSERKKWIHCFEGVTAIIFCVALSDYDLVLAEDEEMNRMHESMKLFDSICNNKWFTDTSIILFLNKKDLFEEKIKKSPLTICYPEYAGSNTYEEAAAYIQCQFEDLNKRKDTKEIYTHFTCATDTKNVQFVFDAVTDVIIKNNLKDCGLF
Method in brief: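 Fluorescence polarization assay: 50 nM Gαi1 with 10 nM FITC-labeled RGS12 GoLoco peptide in 10 mM Tris pH 7.5, 150 mM NaCl, 0.1 mM GDP, 0.05% NP40, 10 min at room temperature with compound.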

[7] = biological target: Cytochrome P450 2C9 (Homo sapiens) (UniProt P11712); assay: qHTS Assay for Inhibitors and Substrates of Cytochrome P450 2C9 (AID 883); conditions: recombinant CYP2C9, luciferin-H luminescence, 60 min; series mostly up to 57.1 µM; further: potency means the concentration at half of the fitted maximal effect; nearly all actives have a fitted effect of over 60% in size
Sequence of Cytochrome P450 2C9 (Homo sapiens) (P11712 whole entry, looked up): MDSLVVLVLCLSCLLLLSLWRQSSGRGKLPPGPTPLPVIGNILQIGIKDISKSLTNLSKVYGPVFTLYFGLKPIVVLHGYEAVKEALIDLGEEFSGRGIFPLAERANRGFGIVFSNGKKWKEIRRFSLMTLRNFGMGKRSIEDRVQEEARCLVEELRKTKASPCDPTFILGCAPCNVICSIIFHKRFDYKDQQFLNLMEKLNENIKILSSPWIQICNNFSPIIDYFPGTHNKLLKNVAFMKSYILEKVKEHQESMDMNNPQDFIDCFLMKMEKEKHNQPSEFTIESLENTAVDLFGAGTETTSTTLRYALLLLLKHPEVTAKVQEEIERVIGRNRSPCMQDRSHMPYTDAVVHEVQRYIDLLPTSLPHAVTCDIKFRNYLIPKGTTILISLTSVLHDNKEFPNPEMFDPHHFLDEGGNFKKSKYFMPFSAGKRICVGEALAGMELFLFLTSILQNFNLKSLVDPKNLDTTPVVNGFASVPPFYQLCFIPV
Method in brief: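 CYP2C9 deoxyluciferin hydroxylation, 37C, 60 min with NADPH regeneration; 10nM enzyme, 100uM Luciferin-H (KM). Glo detection reagent stopped reaction; luminescence normalized to sulphaphenazole (57uM) full inhibition.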

[8] = biological target: Cytochrome P450 3A4 (Homo sapiens) (UniProt P08684); assay: qHTS Assay for Activators of Cytochrome P450 3A4 (AID 885); conditions: recombinant CYP3A4, Luciferin-PPXE luminescence, 60 min; series mostly up to 57.1 µM; further: nearly all actives have a fitted effect of over 65% in size; further: potency means the concentration at half of the fitted maximal effect
Sequence of Cytochrome P450 3A4 (Homo sapiens) (P08684 whole entry, looked up): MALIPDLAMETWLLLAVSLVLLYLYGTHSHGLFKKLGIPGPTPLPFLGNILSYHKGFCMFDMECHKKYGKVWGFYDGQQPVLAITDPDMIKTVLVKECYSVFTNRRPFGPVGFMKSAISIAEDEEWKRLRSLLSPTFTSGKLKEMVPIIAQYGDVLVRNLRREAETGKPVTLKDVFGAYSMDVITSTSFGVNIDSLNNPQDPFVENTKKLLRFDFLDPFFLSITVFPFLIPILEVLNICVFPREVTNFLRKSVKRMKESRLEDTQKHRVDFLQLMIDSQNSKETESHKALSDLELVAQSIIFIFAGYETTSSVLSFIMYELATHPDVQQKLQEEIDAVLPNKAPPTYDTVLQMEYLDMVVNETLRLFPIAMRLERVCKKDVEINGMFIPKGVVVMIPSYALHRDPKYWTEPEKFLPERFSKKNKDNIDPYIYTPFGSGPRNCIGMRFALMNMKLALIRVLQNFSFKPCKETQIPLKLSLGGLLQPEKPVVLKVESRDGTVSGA
Method in brief: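 20nM CYP3A4 + 25uM Luciferin-PPXE (=KM), 200mM KPO4; cpd 10 min RT; NADPH regen, 60 min RT; stop w/ detection buffer, 20 min; luminescence. Normalized to 57 uM ketoconazole.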

[9] = biological target: Pyruvate kinase (Leishmania mexicana) (UniProt Q27686); assay: qHTS Validation Assay for Inhibitors of Leishmania Mexicana Pyruvate Kinase (AID 945); conditions: purified L. mexicana pyruvate kinase, enzyme activity, E451W mutant enzyme; series mostly up to 57.5 µM
Sequence of Pyruvate kinase (Leishmania mexicana) (Q27686 2-499 E452W): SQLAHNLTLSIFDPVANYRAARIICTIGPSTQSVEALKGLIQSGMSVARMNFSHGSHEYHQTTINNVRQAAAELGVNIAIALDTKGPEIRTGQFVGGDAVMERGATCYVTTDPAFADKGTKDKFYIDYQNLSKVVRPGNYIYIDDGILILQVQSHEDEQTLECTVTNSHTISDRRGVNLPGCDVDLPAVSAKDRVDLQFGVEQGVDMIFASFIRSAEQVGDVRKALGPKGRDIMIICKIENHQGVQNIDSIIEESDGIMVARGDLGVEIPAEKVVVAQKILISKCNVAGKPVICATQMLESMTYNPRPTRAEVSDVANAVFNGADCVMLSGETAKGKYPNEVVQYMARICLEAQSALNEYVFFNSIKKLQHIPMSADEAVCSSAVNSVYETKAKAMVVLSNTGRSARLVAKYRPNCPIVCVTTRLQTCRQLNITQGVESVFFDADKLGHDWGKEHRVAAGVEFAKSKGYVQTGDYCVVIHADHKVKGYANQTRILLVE
Method in brief: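 Mutant LmPYK (E451W), 0.2 nM, plus 0.5 mM PEP and 0.1 mM ADP in 50 mM imidazole pH 7.2 containing 0.01% Tween 20 and 0.05% BSA. Incubated 1 h at room temperature; luminescence via PKLight, normalized to DMSO.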

[10] = biological target: Pyruvate kinase PKM (Homo sapiens) (UniProt P14618); assay: qHTS Assay for Activators of Human Muscle Pyruvate Kinase (AID 954; active means well fitted curve in the direction sought with a large enough effect, not every such curve was filed as active); conditions: purified human muscle pyruvate kinase, luciferase-coupled luminescence, 1 h; series mostly up to 57.5 µM
Sequence of Pyruvate kinase PKM (Homo sapiens) (P14618 whole entry, looked up): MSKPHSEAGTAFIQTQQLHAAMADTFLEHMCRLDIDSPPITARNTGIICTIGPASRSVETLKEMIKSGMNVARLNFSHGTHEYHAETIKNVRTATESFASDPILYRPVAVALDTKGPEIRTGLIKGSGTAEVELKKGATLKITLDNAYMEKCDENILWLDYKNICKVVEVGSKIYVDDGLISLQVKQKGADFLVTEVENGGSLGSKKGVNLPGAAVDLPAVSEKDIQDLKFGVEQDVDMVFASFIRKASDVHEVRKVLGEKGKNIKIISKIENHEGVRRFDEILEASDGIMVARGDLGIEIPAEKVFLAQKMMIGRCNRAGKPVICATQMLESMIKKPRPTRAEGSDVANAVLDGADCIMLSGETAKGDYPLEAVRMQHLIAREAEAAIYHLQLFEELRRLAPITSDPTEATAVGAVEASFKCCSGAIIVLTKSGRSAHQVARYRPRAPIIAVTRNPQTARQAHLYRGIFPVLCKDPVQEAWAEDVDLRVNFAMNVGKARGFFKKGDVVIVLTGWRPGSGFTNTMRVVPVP
Method in brief: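 Luminescence from a luciferase ATP-detection/stop reagent reported PKM2 activity. Reactions contained 0.1 nM purified human enzyme, 0.5 mM PEP, 0.1 mM ADP and 7 mM MgCl2 at pH 7.2, run 1 h at RT.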

[11] = biological target: Alpha-galactosidase A (Homo sapiens) (UniProt P06280); assay: Counterscreen for Glucocerebrosidase Inhibitors: qHTS Assay for Human alpha-Galactosidase at pH 4.5 (AID 992); conditions: purified enzyme, fluorogenic substrate; series mostly up to 76.9 µM
Sequence of Alpha-galactosidase A (Homo sapiens) (P06280 whole entry, looked up): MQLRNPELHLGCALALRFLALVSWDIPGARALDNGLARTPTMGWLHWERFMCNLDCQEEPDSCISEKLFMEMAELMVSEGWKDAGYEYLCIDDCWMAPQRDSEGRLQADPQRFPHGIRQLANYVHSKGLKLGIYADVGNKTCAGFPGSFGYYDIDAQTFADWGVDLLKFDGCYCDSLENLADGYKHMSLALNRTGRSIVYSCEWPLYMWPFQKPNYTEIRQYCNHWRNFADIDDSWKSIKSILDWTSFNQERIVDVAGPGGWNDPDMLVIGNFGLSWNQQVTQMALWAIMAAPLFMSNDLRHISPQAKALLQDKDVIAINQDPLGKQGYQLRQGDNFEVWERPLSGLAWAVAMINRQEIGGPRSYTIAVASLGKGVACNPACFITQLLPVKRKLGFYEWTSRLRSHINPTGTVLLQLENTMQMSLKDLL
Method in brief: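 Enzyme at 2 nM final was combined with compound (0.7 nM to 77 uM) and 80 uM 4-methylumbelliferyl alpha-D-galactopyranoside in 50 mM citric acid, 0.005% Tween-20, pH 4.5. After 20 min at room temperature, fluorescence was read (Ex 365/Em 440 nm); AC50 came from Hill fits.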

[12] = Confirmatory screen NINDS Rhodamine qHTS for Zika virus inhibitors (AID 1347161); conditions: purified enzyme assay, Rhodamine110 substrate fluorescence, 15 min; series mostly up to 114 µM; further: nearly all actives have a fitted effect of over 60% in size; further: potency means the concentration at half of the fitted maximal effect;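 on activity change, negative = inhibition: purified Zika NS2B-NS3 protease with linked NS2B cofactor domain and Rhodamine110 peptide substrate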
Method in brief: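 Kinetic fluorescence (Ex 480 nm, Em 540 nm) over 15 min with 1.5 microM Rhodamine110 peptide and 25 nM linked protease.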

[13] = Tertiary RLuc qRT-PCR qHTS assay for Zika virus inhibitors (AID 1347169); conditions: infected Vero cells, reporter luminescence, 48-72 h; series mostly up to 1.74 µM; further: top concentration of the series differs between compounds; nearly all actives have a fitted effect of over 55% in size
Method in brief: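 Vero, 1,000 cells/well, o/n 37 C; cpd pinned in DMSO; ZIKV-RLuc Cambodian, MOI 1-2, 48-72 h 37 C; live-cell RLuc substrate, lum read at 1-1.5 h.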

[14] = Primary qHTS for inhibitors of nuclear receptor binding SET domain protein 2 (NSD2) in an isogenic RCH-ACV NSD2 p.E1099K mutant (9B) (AID 1645876); conditions: RCH-ACV NSD2 E1099K (9B) viability, CellTiter-Glo, 72 h; series mostly up to 44.9 µM; further: nearly all actives have a fitted effect of over 70% in size; further: potency means the concentration at half of the fitted maximal effect
[15] = Primary qHTS for inhibitors of nuclear receptor binding SET domain protein 2 (NSD2) in an RCH-ACV wild type WT cells (2C) (AID 1645877); conditions: RCH-ACV (leukaemia line) NSD2 WT (2C) viability, CellTiter-Glo, 72 h; series mostly up to 44.9 µM; further: nearly all actives have a fitted effect of over 70% in size; further: potency means the concentration at half of the fitted maximal effect
[16] = biological target: Glutathione peroxidase 1 (Homo sapiens) (UniProt P07203); assay: Primary qHTS Assay for Inhibitors of Recombinant Selenoprotein Glutathione Peroxidase 1 (GPX1) (AID 1845191); conditions: recombinant GPX1, GR-coupled NADPH fluorescence, 15 min; series mostly up to 48.8 µM; further: nearly all actives have a fitted effect of over 65% in size
Sequence of Glutathione peroxidase 1 (Homo sapiens) (P07203 whole entry, looked up): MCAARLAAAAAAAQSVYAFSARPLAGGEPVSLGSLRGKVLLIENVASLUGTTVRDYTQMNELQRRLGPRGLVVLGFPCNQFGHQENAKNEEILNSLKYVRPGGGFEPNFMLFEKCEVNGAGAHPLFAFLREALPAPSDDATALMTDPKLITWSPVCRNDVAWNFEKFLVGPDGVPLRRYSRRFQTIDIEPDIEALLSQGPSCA
Method in brief: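 Recombinant GPX1 (10 nM final) was preincubated with compound for 30 min at room temperature, then reacted with 1 mM GSH, 0.5 mM CHP, 0.5 mM NADPH and 100 nM glutathione reductase; NADPH fluorescence (340/450 nm) was read at 0 and 15 min.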

[17] = qHTS drug screen for cell cycle checkpoint inhibitors in PARPi-resistant BRCA-mutant ovarian cancer cell lines. (AID 1963452; calls by dose curve); conditions: PEO1/OlaR viability, CellTiter-Glo luminescence, 96 h, stronger effect = lower value
Method in brief: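 PEO1, PEO4 and PEO1/OlaR ovarian cancer cells, 600 per well, exposed 96 h at 37C to a dilution series. Viability read by CellTiter-Glo luminescence, normalized to DMSO and empty wells; activity summarized as Z-AUC.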

[18] = biological target: Cytochrome P450 3A4 (Homo sapiens) (UniProt P08684); assay: qHTS Assay for Inhibitors and Substrates of Cytochrome P450 3A4 (AID 884); conditions: recombinant CYP3A4, Luciferin-PPXE luminescence; series mostly up to 57.1 µM; further: nearly all actives have a fitted effect of over 50% in size; further: potency means the concentration at half of the fitted maximal effect
Method in brief: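 20 nM human CYP3A4 with 25 uM Luciferin-PPXE (at KM) in 200 mM KPO4, preincubated 10 min with compound; NADPH regeneration started a 60 min RT reaction. Luciferin detected by luminescence, normalized to 57 uM ketoconazole as full inhibition.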

O=C(Nc1cc(C(=O)Nc2ccc(S(=O)(=O)O)cc2S(=O)(=O)O)cc(C(=O)Nc2ccc(S(=O)(=O)O)cc2S(=O)(=O)O)c1)Nc1cc(C(=O)Nc2ccc(S(=O)(=O)O)cc2S(=O)(=O)O)cc(C(=O)Nc2ccc(S(=O)(=O)O)cc2S(=O)(=O)O)c1
activity change, negative = inhibition ([1]; at 38 µM (top of the series)): 5.96% (inactive)
Potency [2]: 31.6 µM (active)
activity change, negative = inhibition ([3]; at 38 µM (top of the series)): 1.34% (inactive)
activity, negative = inhibition ([4]; at 38 µM (top of the series)): -91.7% (active)
Potency [5]: inactive
outcome [6]: inactive
Potency [7]: 7.94 µM (active)
Potency [8]: inactive
Potency [9]: inactive
outcome [10]: inactive
outcome [11]: inactive
Potency [12]: 2.24 µM (active) and 2 µM (active)
Potency [13]: inactive

COc1ccc(S(=O)(=O)c2c(Nc3ccc(C)cc3)sc(C(=O)c3ccc4c(c3)OCO4)c2N)cc1
Potency [12]: inactive
Potency [13]: inactive

O=C(COC(=O)c1cccc(NC(=O)c2ccc(Br)cc2)c1)c1ccc(Cl)cc1
Potency [13]: inactive

O=C(Nc1ccc(C(=O)OCc2cc(=O)n3nc(C4CC4)sc3n2)cc1)c1cccc(F)c1
Potency [12]: inactive

O=C(CNC(=O)c1ccccc1F)OCc1cc(=O)n2nc(C3CCCCC3)sc2n1
Potency [12]: inactive
Potency [13]: inactive

CC1(C)CC[C@]2(C(=O)O)CC[C@]3(C)C(=CC[C@@H]4[C@@]5(C)C[C@@H](O)[C@H](O)C(C)(C)[C@@H]5CC[C@]43C)[C@@H]2C1
Potency [14]: inactive
Potency [15]: inactive
Potency [16]: inactive
Z-AUC [17]: 1.45 (inactive)
Z-AUC ([17]; measured here: PEO1 parental Z-AUC): 0.722
Z-AUC ([17]; measured here: PEO4 Z-AUC): 0.511

N[C@H](C(=O)O)c1nn[nH]n1
Potency [2]: inactive
Potency [5]: inactive

NS(=O)(=O)c1cccc(N=Cc2c(O)[nH]c3ccccc23)c1
Potency [16]: inactive

COc1cc2c(cc1OC)C(c1ccc(N)cc1)=NNC(=O)C2
Potency [5]: inactive
Potency [8]: inactive

CC(C)SC(=N)N
Potency [2]: inactive
Potency [5]: inactive

O=C1C=CC(=O)C2=C1C1c3ccccc3C2c2ccccc21
Potency [18]: 39.8 µM (active)
Potency [8]: inactive

O=Nc1c2[nH]c3ccccc3nc-2c2ccccc12
Potency [14]: 13 µM (active)

C[C@@](N)(C(=O)O)c1ccc(S(=O)(=O)O)cc1
Potency [2]: inactive
Potency [5]: inactive

CCCN=C(N)NCCC[C@H](N)C(=O)O
Potency [7]: 3.98 µM (active)

CCC(=O)O[C@H](CC(=O)O)C[N+](C)(C)C
Potency [2]: inactive

Cc1ccc(S(=O)(=O)NCc2ccccc2)cc1
Potency [2]: 0.501 µM (active)
Potency [5]: inactive
Potency [8]: inactive

CN(C)CCOc1ccc(-c2nc(-c3ccc4c(c3)CC/C4=N/O)c(-c3ccncc3)[nH]2)cc1
Potency [14]: 3.66 µM (active)
Potency [15]: 7.31 µM (active)

C[C@@H](CCc1ccc(O)cc1)NCCc1ccc(O)c(O)c1
activity change, negative = inhibition ([1]; at 17.2 µM (top of the series)): 1.11% (inactive)
activity change, negative = inhibition ([1]; at 38 µM (top of the series)): -3.98% (inactive)
Potency [2]: inactive
activity change, negative = inhibition ([3]; at 17.2 µM (top of the series)): -17.4% (inactive)
activity change, negative = inhibition ([3]; at 38 µM (top of the series)): -12.7% (inactive)
activity, negative = inhibition ([4]; at 17.2 µM (top of the series)): 13.9% (inactive)
activity, negative = inhibition ([4]; at 38 µM (top of the series)): -16.8% (inactive)
Potency [5]: inactive
outcome [6]: inactive
Potency [8]: inactive
Potency [9]: inactive
outcome [10]: inactive
outcome [11]: inactive

O=C(c1c(O)c2ccc(Cl)cc2[nH]c1=O)C1CC1
Potency [2]: 0.0794 µM (active)
Potency [5]: inactive
Potency [8]: inactive

CC(C)n1nc(Cc2cccc3ccccc23)c2c(N)ncnc21
Potency [16]: inactive

CC(=O)NCC(=O)N[C@H](CCC(=O)O)C(=O)O (HELM PEPTIDE1{[ac].G.[dE]}$$$$V2.0)
Potency [5]: inactive

O[C@@H](c1ccccc1)C1CCN(CCc2ccccc2)CC1
Potency [18]: inactive
Potency [8]: 15.8 µM (active)
